This passage reports Inhibition results from ChEMBL document CHEMBL4513141, “CO-ADD screening of NIH (USA) - Clinical Collection” (2021).

Broadly, the Inhibition is the change of the read-out against control, counted positive when it falls.

Results with a measured potency or affinity are listed apart.

In the experiment the test system is Candida albicans. To be noted: 20 µM.
For `OC[C@H]1O[C@@H](Oc2cc(O)cc(/C=C/c3ccc(O)cc3)c2)[C@H](O)[C@@H](O)[C@@H]1O` [PICEID], the Inhibition stood at 3.19%.
Regarding `CCN(CC)CCNC(=O)c1cc(Cl)c(N)cc1OC.Cl`, the Inhibition turned out to be 3.69%.
For `CCOC(=O)OC(C)OC1=C(C(=O)Nc2ccccn2)N(C)S(=O)(=O)c2ccccc21` (configuration not stated) [AMPIROXICAM], the Inhibition came out at 0.25%.
For `CCC(=O)O[C@]1(C(=O)CCl)[C@@H](C)C[C@H]2[C@@H]3CCC4=CC(=O)C=C[C@]4(C)[C@@]3(F)[C@@H](O)C[C@@]21C` [CLOBETASOL PROPIONATE] the value was 0.73%; for `CN(CCOc1ccc(NS(C)(=O)=O)cc1)CCc1ccc(NS(C)(=O)=O)cc1` [DOFETILIDE], 2.12%.
As to `Nc1ccc2cn[nH]c2c1`, the Inhibition was found to be 4.22%.
For `Cl.O=C(c1ccc(OCCN2CCCCC2)cc1)c1c(-c2ccc(O)cc2)sc2cc(O)ccc12` [RALOXIFENE HYDROCHLORIDE] the value was 0.43%; for `COc1ccc(/C=C/C(=O)Nc2ccccc2C(=O)O)cc1OC`, 4.95%; for `CC1(C)S[C@@H]2[C@H](/N=C/N3CCCCCC3)C(=O)N2[C@H]1C(=O)O` [AMDINOCILLIN], 4.08%.
Consider `C[C@]12C=CC(=O)C=C1CC[C@@H]1[C@@H]2C(=O)C[C@@]2(C)[C@H]1CC[C@]2(O)C(=O)CO` [PREDNISONE], for which the Inhibition was determined as 1.91%.
Next, `C[C@@H](O)[C@H]1C(=O)N2C(C(=O)O)=C(S[C@@H]3CN[C@H](C(=O)N(C)C)C3)[C@H](C)[C@H]12` [MEROPENEM]: 3.42%; `CCc1cc(C(N)=S)ccn1` [ETHIONAMIDE]: 1.99%.
Consider `COc1cc2nc(N(C)CCCNC(=O)C3CCCO3)nc(N)c2cc1OC` (configuration not stated) [ALFUZOSIN], for which the Inhibition is -0.8%.
`Cc1ccsc1C(=CCCN1CCC[C@@H](C(=O)O)C1)c1sccc1C.Cl` [TIAGABINE HYDROCHLORIDE]: the Inhibition amounted to 1.98%.
On to `CCc1nn(CCCN2CCN(c3cccc(Cl)c3)CC2)c(=O)n1CCOc1ccccc1.Cl` [NEFAZODONE HYDROCHLORIDE], for which the Inhibition was found to be 2.01%.
Next, `Cl.c1ccc(CC2=NCCN2)cc1` [TOLAZOLINE HYDROCHLORIDE]: 2.51%.
As to `CN(C)CC[C@@H](c1ccc(Br)cc1)c1ccccn1.O=C(O)/C=C\C(=O)O` [DEXBROMPHENIRAMINE MALEATE], the Inhibition amounted to 1.43%.
Next, `CC(C)Cc1ccc(C(C)C(=O)O)cc1` (configuration not stated) [IBUPROFEN]: 13.3%.
In the case of `CC[C@]1(O)C[C@@H]2CN(CCc3c([nH]c4ccccc34)[C@@](C(=O)OC)(c3cc4c(cc3OC)N(C=O)[C@H]3[C@@](O)(C(=O)OC)[C@H](OC(C)=O)[C@]5(CC)C=CCN6CC[C@]43[C@@H]65)C2)C1.O=S(=O)(O)O`, the Inhibition stood at 2.01%.
Next, `CC(=O)OCC(CCn1cnc2cnc(N)nc21)COC(C)=O` [FAMCICLOVIR]: 2.72%; `CC12CC3CC(C)(C1)CC(N)(C3)C2.Cl` [MEMANTINE HYDROCHLORIDE]: 4.09%; `CC(C)OC(=O)CCC/C=C\C[C@@H]1[C@@H](CC[C@@H](O)CCc2ccccc2)[C@H](O)C[C@@H]1O` [LATANOPROST]: 0.35%.
In the case of `COC(=O)C1=C(C)NC(C)=C(C(=O)OCC(C)C)C1c1ccccc1[N+](=O)[O-]` (configuration not stated) [NISOLDIPINE], the Inhibition stood at 6.12%.
Next, `CC1=C(C(=O)O)N2C(=O)[C@@H](NC(=O)[C@H](N)c3ccccc3)[C@H]2SC1.O` [CEPHALEXIN]: 2.01%; `Cc1ccc(O)c([C@H](CCN(C(C)C)C(C)C)c2ccccc2)c1.O=C(O)C(O)C(O)C(=O)O` [TOLTERODINE TARTRATE]: 4.41%; `Cl.O=C1CN2Cc3c(ccc(Cl)c3Cl)N=C2N1` [ANAGRELIDE HYDROCHLORIDE]: 3.23%.
For `CN1CCN(CCCN2c3ccccc3Sc3ccc(C(F)(F)F)cc32)CC1.Cl.Cl` [TRIFLUOPERAZINE HYDROCHLORIDE] the value was 2.94%.
As for `CCCC1O[C@@H]2C[C@H]3[C@@H]4CCC5=CC(=O)C=C[C@]5(C)[C@H]4[C@@H](O)C[C@]3(C)[C@]2(C(=O)CO)O1` (some centres not stated) [BUDESONIDE], the Inhibition was determined as 2.59%.
Next, `Clc1ccc2c(c1)C(N1CCNCC1)=Nc1ccccc1O2` [AMOXAPINE]: 4.28%; `Cc1cccc(C)c1NC(=O)C(C)N` (configuration not stated) [TOCAINIDE]: 1.33%; `CC(C)NCC(O)c1ccc(NS(C)(=O)=O)cc1.Cl` (configuration not stated) [SOTALOL HYDROCHLORIDE]: 5.09%.
Next, `COCCCC/C(=N\OCCN)c1ccc(C(F)(F)F)cc1.O=C(O)/C=C\C(=O)O` [FLUVOXAMINE MALEATE]: 2.11%.
